Measured values: PubChem BioAssay AID1159580 (chemical genetic matrix, 2015)
Screen size: about 5,500 compounds; about 2,000 (36%) were called active. Another 18% or so got no clear call; they are omitted. Rule as the data show it: active = normalized growth mostly below about 0.91 (no sharp cut-off); inconclusive = no clear call, values can overlap the other calls; inactive = mostly above about 0.92. This is one part of the list.

Assay: chemical genetic growth profiling, strain panel (AID 1159580);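 also: tested at 20 µM; growth read once vehicle control cultures reached saturation at 30 °C; 1 = growth at the plate median or of vehicle wells; lower values mean less growth of the strain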
Settings: S. cerevisiae deletion strains, growth OD

Measured: normalized growth

COc1cc2oc3cc(OC)c(OC)c(CC=C(C)C)c3c(=O)c2c(OC)c1CC=C(C)C
inactive: locus YHR030C, strain SLT2, hits give low values 0.934 | locus YHR079C, strain IRE1, hits give low values 0.927 | locus YJL095W, strain BCK1, hits give low values 0.918 | locus YJR066W, strain TOR1, hits give low values 0.885 | locus YLR113W, strain HOG1, hits give low values 0.895 | locus YNL183C, strain NPR1, hits give low values 0.862 | locus YOR231W, strain MKK1, hits give low values 0.905 | locus YPL256C, strain CLN2, hits give low values 0.955
